# Compound activity from PubChem.
# Compounds with a hit are over-represented: about 0.57% of the library has one in this group of screens.
# ALOX12 inhib = 12-hLO (ALOX12) enzyme inhibition. P18054. purified 12-hLO, xylenol orange hydroperoxide absorbance. Potency, µM (series often up to 57.1 µM), for inactives: at the top dose activity change, negative = inhibition, usual class: inhibitors. 150,000 compounds, 0.12% hits; further: potency means the concentration at half of the fitted maximal effect; nearly all actives have a fitted effect of over 55% in size
# Target sequence (P18054 whole entry, looked up): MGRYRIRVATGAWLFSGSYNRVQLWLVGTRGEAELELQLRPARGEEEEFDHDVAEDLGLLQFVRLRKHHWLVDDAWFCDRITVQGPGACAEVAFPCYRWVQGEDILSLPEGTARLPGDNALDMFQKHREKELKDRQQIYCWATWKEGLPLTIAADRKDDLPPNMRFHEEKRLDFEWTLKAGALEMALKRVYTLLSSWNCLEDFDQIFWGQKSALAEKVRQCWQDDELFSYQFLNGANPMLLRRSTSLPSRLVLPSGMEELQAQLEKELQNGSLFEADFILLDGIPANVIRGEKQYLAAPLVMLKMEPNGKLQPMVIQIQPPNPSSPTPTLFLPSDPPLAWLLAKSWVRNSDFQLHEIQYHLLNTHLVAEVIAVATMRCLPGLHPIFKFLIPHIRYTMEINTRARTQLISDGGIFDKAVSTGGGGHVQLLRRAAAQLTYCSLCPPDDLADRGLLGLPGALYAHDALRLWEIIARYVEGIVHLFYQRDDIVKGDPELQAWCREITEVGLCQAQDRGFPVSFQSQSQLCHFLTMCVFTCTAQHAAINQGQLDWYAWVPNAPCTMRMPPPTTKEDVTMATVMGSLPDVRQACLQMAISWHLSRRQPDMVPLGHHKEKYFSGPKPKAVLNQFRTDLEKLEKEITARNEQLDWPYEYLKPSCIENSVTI
#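 Hydroperoxide output read as Fe(III)-xylenol orange absorbance, 573-to-405 nm ratio, after 30 min reaction with 40 uM arachidonic acid. Enzyme: 150 nM purified human 12hLO, 15 min compound preincubation; 25 mM Hepes pH 7.0, room temperature.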
# IMPase Li inh = IMPase inhibition in cells with lithium potentiation; CHO-M1 cells, IP1 TR-FRET (IP-One), carbachol + lithium; Potency, µM (top dose mostly 59.4 µM), for the others: top-dose activity, negative = IMPase inhibition, most hits filed as inhibitors; 210,000 compounds, 0.35% hits; AID 1457;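 further: IP1 builds up when IMPase is blocked and the TR-FRET signal falls; potency means the concentration at half of the fitted maximal effect; plate controls were basal vehicle for no effect and high inhibitor control for full effect; nearly all actives have a fitted effect of over 50% in size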
#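 Test compounds were applied to CHO-M1 cells previously cultured for 16–30 h at 2000 per well. A small lithium amount accompanied them; after 30 min at 37C, IP1 was quantified by TR-FRET.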
# 15-hLO-2 inh = 15-hLO-2 (ALOX15B) enzyme inhibition | purified 15hLO-2, xylenol orange hydroperoxide absorbance | AID 881 | 110,000 compounds, 0.56% hits | Potency, µM (titrated, usually from 57.1 µM), for inactives: at the highest dose activity change, negative = inhibition, hits mostly inhibitors | O15296; further: potency means the concentration at half of the fitted maximal effect; nearly all actives have a fitted effect of over 60% in size
#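 Enzyme 50 nM, AA 45 uM, 25 mM Hepes pH 7.5 + 0.01% Triton X-100; cpd preinc 15 min RT, rxn 90 min RT; stop/detect with 200 uM XO + 300 uM Fe(II) in 50 mM H2SO4, 30 min; A573/A405.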
# IMPase inh = membrane-permeable compound that blocks inositol monophosphatase. AID 901. P97697. inhibition (IP1 accumulation), % at 46.1 µM. 120,000 tested, under 10 active. CHO-M1 cells, IP1 accumulation, HTRF TR-FRET ratio; active means well fitted curve in the direction sought with a large enough effect in the signal ratio, not every such curve was filed as active; inconclusive means small, poorly fitted or top-dose-only effect, or a change in a side signal; inactive means no such curve, though single readings can be large or run the other way; the % refers to the signal ratio;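 further: cells stimulated with carbachol in lithium chloride buffer; plate controls were DMSO basal wells for no effect and reference inhibitor wells for full effect; higher means more IMPase inhibition seen as more IP1 and lower FRET ratio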
#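 CHO-M1, 2000 cells/well, cultured 16–30 h; cpd up to 46 uM; carbachol (50 uM solution, stimulation buffer w/ 50 mM LiCl, pH 7.4), 30 min 37C; IP-One TR-FRET, 10 min RT; Ex 320/Em 665, 620; Hill-fit AC50.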
# The depositor's hits bear a star; ? = inconclusive; . = no result shown; [ ] = dose if it differs, or a comment. Unless noted, the call rests on the fitted dose curve; in most records, active means well fitted curve in the direction sought with a large enough effect; inconclusive means small, poorly fitted or top-dose-only effect, or another doubt; inactive means no such curve, though single readings can be large; an effect the other way counts as inactive or inconclusive. Unless noted, on the % scale 0 is the no-effect control and ±100 the full control effect.
SMILES,ALOX12 inhib,IMPase Li inh,15-hLO-2 inh,IMPase inh
COc1ccccc1OC[C@H](O)CN1CCN(CC(=O)Nc2c(C)cccc2C)CC1,3%,.,10%,4
CCCCOc1ccc(/C(O)=C2/C(=O)C(=O)N(Cc3cccnc3)C2c2ccncc2)c(C)c1 (stereo unspecified),2%,10µM*,.,.
CCOC(=O)CCSc1cc(C)c2ccccc2n1,.,-6%,.,.
CCOc1ccc(NS(=O)(=O)c2ccc(C)c(C(=O)O)c2)cc1,-2%,.,.,.
c1ccc(CCNc2nc3ccccc3n3nnnc23)cc1,3%,3.5µM*,-7%,?
O=C1[C@H]2[C@H]3C=C[C@@H](C4[C@H]3[C@@H]3C(=O)N(CN5CCSCC5)C(=O)[C@H]43)[C@H]2C(=O)N1CN1CCSCC1 (stereo partly specified),.,-6%,.,.
c1ccc([C@H](c2cccc3c2ccc2ccccc23)[C@H](c2ccccc2)c2cccc3c2ccc2ccccc23)cc1,6%[11.4 µM],.,-1%[11.4 µM],.
COc1ccc(Oc2ncc3nc(-c4ccc(OC)cc4)c(=O)n(C)c3n2)cc1,.,-6%,0%,.
CC(=O)N1CCN(c2ccccc2NC(=O)c2ccc(-c3cccc([N+](=O)[O-])c3)o2)CC1,.,22%,.,.
COc1ccccc1-c1cc(C(=O)Nc2ccc(F)cc2F)no1,-3%,8.9µM*,-12%,?
O=C(Cn1cnc2sc(-c3ccccc3)cc2c1=O)NCCc1ccccc1,-2%,28µM*,-3%,-6
C#CCN1C(C)=C(C(=O)OC)[C@@H](c2cccc([N+](=O)[O-])c2)C(C(=O)OCC)=C1C,-4%,.,-9%,11
CCn1c(C)c(CCC(=O)O)c(=O)n2nc(-c3ccccc3OC)cc12,3%,10µM*,-4%,?
O=C(O)[C@H]1CCCC[C@@H]1c1c2ccc(=O)c(O)c-2oc2c(O)c(O)ccc12,-15%[11.4 µM],2%,?,.
CN(C)c1ncc2nc(-c3ccc(F)cc3)c(=O)n(CCc3ccccc3)c2n1,.,10µM*,-5%,.
Cn1c(=O)c(-c2ccc(Cl)cc2)nc2cnc(Oc3ccccc3)nc21,1%,11µM*,4%,.
COc1cccc(CS(=O)(=O)c2nnnn2-c2ccccc2)c1,.,16%,.,.
O=C1CC(c2ccco2)Cc2c1cnn2-c1nc2ccccc2s1 (stereo unspecified),1%,13µM*,.,.
COc1cc(-c2nnc(COc3ccc4cc(Br)ccc4c3)o2)cc(OC)c1OC,-4%,14µM*,-7%,?
COC(=O)c1cc(Cl)c(NC(=O)/C=C/c2ccc(OC)c(OC)c2)cc1OC,1%,10µM*,-2%,-8
CC1=C(C(=O)Nc2ccc([N+](=O)[O-])cc2)C(c2cccc(C(F)(F)F)c2)NC(=S)N1c1ccccc1 (stereo unspecified),22µM*,17%[38.3 µM],?,-3
O=C(Cn1cnc2c(cnn2-c2ccc(Cl)cc2)c1=O)NCCc1ccccc1,-2%,13µM*,5%,0
Cc1ccc(C)c(NC(=O)c2cc3c([nH]c4ccccc43)c(C)n2)c1,14%,11µM*,-16%,5
O=c1c2nccnc2[nH]c(=S)n1Cc1ccccc1,.,-4%,.,.
COc1ccc2[nH]c(=O)c(CN(C)C(=O)C3CCCCC3)cc2c1,4%,28µM*,-10%,-6
SMILES,ALOX12 inhib,IMPase Li inh,15-hLO-2 inh,IMPase inh
O=C(/C=C/c1ccc(O)c(O)c1)O[C@@H](C(=O)O)[C@@H](OC(=O)/C=C/c1ccc(O)c(O)c1)C(=O)O,-8%,17%,9%,.
CCOc1cccc(C2C(C(=O)c3ccc(C)o3)=C(O)C(=O)N2c2nccs2)c1 (stereo unspecified),?,.,-23%,?
COc1cc(C2C=C(C34CC5CC(CC(C5)C3)C4)NC(=S)N2)cc(OC)c1OC (stereo unspecified),11µM*,29%[38.3 µM],-27%,7
CC1CCN(C(=O)CSc2nc3ccccc3s2)CC1,-12%,-6%[38.3 µM],-17%,12
COCCNC(=O)c1ccc(-n2c(=O)c(=O)[nH]c3ccccc32)cc1,-6%,.,.,.
Cc1cc(=O)oc2cc(O)c(CN(C)CC(=O)O)cc12,0%[11.4 µM],3%,1%[11.4 µM],.
CN(C)C1C(=O)C(C(N)=O)=C(O)[C@@]2(O)C(=O)C3=C(O)c4c(O)ccc(Cl)c4C(O)[C@H]3C[C@@H]12 (stereo partly specified),-1%,-29%,-3%,.
COc1ccc(-c2csc(C3=C(O)CN(Cc4ccc(Cl)cc4)C3=N)n2)cc1OC,-2%,27%[38.3 µM],-6%,-1
Cc1nc2ccccc2nc1SCC(=O)N1CCC(C)CC1,4%,13µM*,3%,?
O=C1C2C3C=CC(CO)(O3)C2C(=O)N1c1ccc(-c2ccccc2)cc1 (stereo unspecified),?,12%[38.3 µM],0.4µM*,-3
N#Cc1cnn2c(N)c(-c3ccc(Cl)cc3)cnc12,.,11µM*,.,.
COC(=O)Cn1c(=NC(=O)c2ccc(OC)c(OC)c2)sc2cc(OC)ccc21,0%,8.9µM*,.,.
CCCCCCCCCCCCCCCC(=O)NC[C@@H](COP(=O)([O-])OCC[N+](C)(C)C)OCC,18%,.,-21%,9
Cc1cc(O)c(C(C)(C)C)cc1Sc1cc(C(C)(C)C)c(O)cc1C,-3%,-5%,-16%,.
COc1ccc2cc(C(=O)c3ccccc3)c(=O)oc2c1,-9%,-13%[38.3 µM],-7%,9
NC(=S)NNc1cc(Cl)cc(Cl)c1,?,11%[38.3 µM],2.5µM*,8
Cc1ccc(S(=O)(=O)NNc2nc3ccccc3nc2C(F)(F)F)cc1,?,2%[38.3 µM],7.9µM*,0
CNC(=O)[C@@H]1O[C@@H](n2cnc3c(N)ncnc32)[C@@H](O)[C@H]1O,1%,.,-5%,-9
COc1cccc(O)c1O,?,48%,?,.
Cc1ccc(S(=O)(=O)O[C@H]2CC(C(C)(C)C)CC[C@@H]2c2ccccc2)cc1 (stereo partly specified),.,-4%,.,.
N#Cc1c(-c2ccc(Br)cc2)cc(-c2cccnc2)nc1N,-2%,22µM*,.,.
Cc1nc(NC(=O)COC(=O)c2ccc(S(=O)(=O)N3CCc4ccccc4C3)cc2)c(Cl)cc1Cl,.,10µM*,.,.
COc1ncc2nc(-c3ccc(F)cc3)c(=O)n(CCc3ccccc3)c2n1,.,14µM*,-3%,.
CSc1nc(N)nc(SCC(=O)C23CC4CC(CC(C4)C2)C3)c1C#N,-2%,12%,.,.
CCOc1ccc(CNc2ccc(N3CCCC3)cc2)cc1,-29%,9%,5µM*,26
SMILES,ALOX12 inhib,IMPase Li inh,15-hLO-2 inh,IMPase inh
CN(C)CC(C)(C)CNC(=O)c1ccc(Cc2nc3ccccc3[nH]2)cc1,-2%,.,.,.
CCOc1ccc(C(CC(=O)O)NC(=O)c2sc3ccccc3c2Cl)cc1 (stereo unspecified),-4%,8.9µM*,.,-29
COc1cc2c(cc1OC)-c1n[nH]c(=S)n1C(C)(C)C2,.,1%,.,.
Cc1cc(OCC(C)C)ccc1/C(O)=C1/C(=O)C(=O)N(Cc2cccnc2)C1c1ccncc1 (stereo unspecified),5%,4.5µM*,.,?
N#CCCn1c(=O)c(-c2ccc(F)cc2)nc2cnc(OCc3ccccc3)nc21,.,-15%,3%,.
CS(=O)(=O)c1ccc(SCC(=O)NC2CCS(=O)(=O)C2)c([N+](=O)[O-])c1 (stereo unspecified),.,-5%,.,.
